Results: PubChem BioAssay (NCI)
Compounds without any hit were thinned out: in the full panel of roughly 83,000, 20% have a hit.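 Interpretation: 100, growth as untreated; towards 0, rising growth inhibition; 0, no net growth; 0 to -100, cell death. Compounds scoring below 10 were considered active.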 The source made the active and inactive calls.

Tests used:
Test in all cases: NCI-60 one-dose screen, 48 h (100 = growth as untreated, 0 = no growth, -100 = all killed)
Details in all cases: 10 µM
SR leukemia = test system: SR leukemia
RPMI-8226 leukemia = test system: RPMI-8226 leukemia
OVCAR-8 ovarian = test system: OVCAR-8 ovarian
OVCAR-5 ovarian = test system: OVCAR-5 ovarian
OVCAR-4 ovarian = test system: OVCAR-4 ovarian
IGROV1 ovarian = test system: IGROV1 ovarian
HS 578T breast = test system: HS 578T breast
NCI/ADR-RES ovarian = test system: NCI/ADR-RES ovarian
BT-549 breast = test system: BT-549 breast
MDA-MB-435 melanoma = test system: MDA-MB-435 melanoma
SW-620 colon = test system: SW-620 colon
MCF7 breast = test system: MCF7 breast
HCT-116 colon = test system: HCT-116 colon
HCC-2998 colon = test system: HCC-2998 colon
KM12 colon = test system: KM12 colon
OVCAR-3 ovarian = test system: OVCAR-3 ovarian
T-47D breast = test system: T-47D breast
SK-OV-3 ovarian = test system: SK-OV-3 ovarian

Structure (SMILES)	growth (SR leukemia)	growth (RPMI-8226 leukemia)	growth (OVCAR-8 ovarian)	growth (OVCAR-5 ovarian)	growth (OVCAR-4 ovarian)	growth (IGROV1 ovarian)	growth (HS 578T breast)	growth (NCI/ADR-RES ovarian)	growth (BT-549 breast)	growth (MDA-MB-435 melanoma)	growth (SW-620 colon)	growth (MCF7 breast)	growth (HCT-116 colon)	growth (HCC-2998 colon)	growth (KM12 colon)	growth (OVCAR-3 ovarian)	growth (T-47D breast)	growth (SK-OV-3 ovarian)
COc1ccc2nc3cc(Cl)ccc3c(NCCCNCCO)c2c1	-8.29% (active)	-12.1% (active)	-23.2% (active)	-9.73% (active)	-35.9% (active)	2.85% (active)	6.23% (active)	62.4% (inactive)	5.74% (active)	-69.1% (active)	-2.84% (active)	-18.6% (active)	-50.4% (active)	-43.6% (active)	3.19% (active)			
O=C(CCl)Oc1ccc(OC(=O)CCl)cc1	68.7% (inactive)	25.7% (inactive)	88.8% (inactive)	111% (inactive)	91.3% (inactive)	93.1% (inactive)	82.4% (inactive)	79.4% (inactive)	46.9% (inactive)	85.3% (inactive)	89.8% (inactive)	77.9% (inactive)	94.5% (inactive)	109% (inactive)	83.7% (inactive)	77.6% (inactive)		
COc1ccc(/C=C2\CCCC3=C2NC(N)=NC3c2ccc(OC)cc2)cc1 (stereo unspecified)	81.9% (inactive)	57.7% (inactive)	95.8% (inactive)	103% (inactive)	72.8% (inactive)	99.7% (inactive)	112% (inactive)	90.8% (inactive)	112% (inactive)	90.2% (inactive)	95.8% (inactive)	72.3% (inactive)	78.6% (inactive)	116% (inactive)	87.2% (inactive)	102% (inactive)	104% (inactive)	
C[C@@H](O)[C@H]1C(=O)N2C(C(=O)O)=C(SCCN=CN)C[C@H]12	-5.48% (active)	-3.62% (active)	-10.1% (active)	3.52% (active)	-2.15% (active)	-5.16% (active)	24.3% (inactive)	-13.9% (active)	18.9% (inactive)	-9.18% (active)	-0.331% (active)	-6.51% (active)	-24.8% (active)		9.33% (active)	-15% (active)	-6.42% (active)	
COc1cc(-c2ccc(N=Nc3ccc4c(S(=O)(=O)O)ccc(N)c4c3O)c(OC)c2)ccc1N=Nc1ccc2c(S(=O)(=O)O)ccc(N)c2c1O	146% (inactive)	115% (inactive)	99.6% (inactive)	111% (inactive)	98.4% (inactive)		124% (inactive)	109% (inactive)	117% (inactive)			95.6% (inactive)	114% (inactive)	114% (inactive)	114% (inactive)	109% (inactive)	105% (inactive)	91.4% (inactive)
O=C1/C=C/[C@@H](O)[C@@H]2C[C@@H](O)C[C@H]2/C=C/CCC[C@H](CCc2ccc(C(F)(F)F)cc2)O1	1.16% (active)	-8.16% (active)	2.31% (active)	13.6% (inactive)	9.39% (active)	5.99% (active)	27.8% (inactive)	3.21% (active)	4.5% (active)	7.3% (active)	-1.3% (active)	-17.5% (active)	-45.8% (active)	-11.5% (active)	-6.74% (active)	-10.4% (active)	-32.2% (active)	
CCN(CC)CCCC(C)N=C(C1=C(C(=NC(C)CCCN(CC)CC)c2cccc(OC)c2)C(=O)NC1=O)c1cccc(OC)c1 (stereo unspecified)	2.6% (active)	-30.6% (active)	-11.3% (active)	-3.07% (active)	-23.5% (active)		16.4% (inactive)	4.23% (active)		-91.1% (active)	-9.07% (active)	-29.8% (active)	-19% (active)	-69.9% (active)	2.43% (active)	-17.7% (active)	-37.3% (active)	9.81% (active)
CS(=O)(=O)c1nccc(-c2c(-c3cccc(O)c3)nc3sccn23)n1	72.4% (inactive)	91.5% (inactive)	94.9% (inactive)	99.3% (inactive)	78.2% (inactive)	117% (inactive)	93% (inactive)	101% (inactive)	113% (inactive)	84.6% (inactive)	106% (inactive)	86.3% (inactive)	91% (inactive)	114% (inactive)	96.6% (inactive)	97% (inactive)	99% (inactive)	
C#CC(C)(O)[C@@H]1C[C@H](CC(=O)O)C1(C)C (stereo partly specified)	88.9% (inactive)	109% (inactive)	112% (inactive)	102% (inactive)	117% (inactive)		105% (inactive)	111% (inactive)	104% (inactive)		109% (inactive)	94% (inactive)	106% (inactive)		108% (inactive)	119% (inactive)	120% (inactive)	116% (inactive)
N#Cc1c(-c2ccc(Cl)cc2)csc1NC(=O)Nc1ccc(Cl)c(C(F)(F)F)c1	-15.1% (active)	1.61% (active)	23% (inactive)	60.2% (inactive)	-26.4% (active)	22.1% (inactive)	29.6% (inactive)	8.74% (active)	6.57% (active)	26% (inactive)	11.1% (inactive)	3.1% (active)	-14.7% (active)	19.8% (inactive)	10.4% (inactive)	-19.7% (active)	-17.7% (active)	
O=C(CSc1nnc(-c2cccnc2SCc2ccccc2)o1)Nc1nc(Cl)cc(Cl)n1	101% (inactive)	100% (inactive)	102% (inactive)	106% (inactive)	106% (inactive)	105% (inactive)	97.4% (inactive)	101% (inactive)	102% (inactive)	105% (inactive)	103% (inactive)	92% (inactive)	97.3% (inactive)	103% (inactive)		106% (inactive)	98.5% (inactive)	
Cc1ccc(N=Nc2ccccc2)cc1	90.3% (inactive)	100% (inactive)	106% (inactive)	99.7% (inactive)	108% (inactive)	102% (inactive)	103% (inactive)		90% (inactive)	101% (inactive)		98.3% (inactive)	78.4% (inactive)	103% (inactive)	93.8% (inactive)	105% (inactive)	88.2% (inactive)	
Nc1nc(-c2ccc(Cl)cc2)cc(-c2cc3ccccc3oc2=O)n1	106% (inactive)	98.6% (inactive)	106% (inactive)	108% (inactive)	100% (inactive)	55.1% (inactive)	107% (inactive)	108% (inactive)		104% (inactive)	97.2% (inactive)	79.8% (inactive)	87.7% (inactive)	126% (inactive)	103% (inactive)	100% (inactive)		
CCN(CC)CCCC(Nc1c2ccc(Cl)cc2nc2ccc(OC)cc12)c1ccc(F)cc1 (stereo unspecified)	-13.9% (active)	-33.3% (active)	15.2% (inactive)	61.7% (inactive)	12.6% (inactive)	41.5% (inactive)	84% (inactive)	28.9% (inactive)	81.5% (inactive)	-86.9% (active)	-53.9% (active)	-62.9% (active)	-41% (active)	-85% (active)	14.7% (inactive)	108% (inactive)		
CCc1c2c(nc3ccc(OC(=O)N4CCC(N5CCCCC5)CC4)cc13)-c1cc3c(c(=O)n1C2)COC(=O)[C@]3(O)CC	1.34% (active)	60.8% (inactive)	28.1% (inactive)	70.4% (inactive)	62.4% (inactive)	49.9% (inactive)	102% (inactive)	24.5% (inactive)	22.1% (inactive)	34.2% (inactive)	41.4% (inactive)	3.64% (active)	22% (inactive)	28.2% (inactive)	53.1% (inactive)	33% (inactive)	25.1% (inactive)	
COc1cc(/C=C2\CCCC3=C2N=C2SC(C)=CN2C3c2cc(OC)c(OC)c(OC)c2)cc(OC)c1OC (stereo unspecified)	0.0832% (active)	-17% (active)	-9.4% (active)	-15% (active)	39.6% (inactive)	2.86% (active)	49.9% (inactive)	1.74% (active)	-14.5% (active)	1.99% (active)	-0.154% (active)	16% (inactive)	-86.2% (active)	-88% (active)	-80.4% (active)	-2.36% (active)	33.1% (inactive)	
CC(=O)Nc1ccc(CC[C@H]2CCC/C=C/[C@@H]3C[C@H](O)C[C@H]3[C@H](O)/C=C/C(=O)O2)cc1	3.92% (active)	3.69% (active)	0.483% (active)	23% (inactive)	18.4% (inactive)	20.3% (inactive)	34.9% (inactive)	18.7% (inactive)	27.5% (inactive)	14.7% (inactive)	0.331% (active)	-14.8% (active)	-67.9% (active)	2.85% (active)		6.39% (active)	7.42% (active)	
O=C1CC(SC(=S)C2CCCC2=O)C(=O)N1 (stereo unspecified)	89.9% (inactive)	100% (inactive)	96.3% (inactive)	109% (inactive)	106% (inactive)		104% (inactive)		100% (inactive)	114% (inactive)	110% (inactive)	90.8% (inactive)	99.2% (inactive)	108% (inactive)	103% (inactive)	109% (inactive)	93.9% (inactive)	105% (inactive)
CNC(=O)c1cn(C2CC2)c2cc(N3CCN(C(=O)c4cc(OC)c(OC)c(OC)c4)CC3)c(F)cc2c1=O	92.2% (inactive)	97.6% (inactive)	100% (inactive)	96% (inactive)	98.6% (inactive)	102% (inactive)	101% (inactive)	96.7% (inactive)	112% (inactive)	108% (inactive)	103% (inactive)	94.3% (inactive)	103% (inactive)	113% (inactive)	102% (inactive)	106% (inactive)	79% (inactive)	
